Reference: PubChem BioAssay AID1851 (National Center for Advancing Translational Sciences (NCATS), 2009)
Where “and” joins values, the source holds several entries; their conditions need not be identical. Equal values may be shown once. The campaign covered roughly 16,000 compounds. About 5,700 (36%) were called active. Roughly 24% stayed inconclusive and do not appear here. The list shows a part of the results. A number with no mark means an inactive call. The call rests on the fitted dose curve; in most records, active means well fitted curve in the direction sought with a large enough effect; inconclusive means small, poorly fitted or top-dose-only effect, or effect the other way; inactive means no such curve, though single readings can be large or run the other way.

target: Cytochrome P450 1A2 (Homo sapiens) (UniProt P05177); assay: Cytochrome panel assay with activity outcomes; conditions: recombinant CYP, pro-luciferin dealkylation, luminescence, p450-cyp1a2; series mostly up to 57.1 µM; activity, negative = inhibition: at the top concentration
Sequence (P05177 whole entry, looked up): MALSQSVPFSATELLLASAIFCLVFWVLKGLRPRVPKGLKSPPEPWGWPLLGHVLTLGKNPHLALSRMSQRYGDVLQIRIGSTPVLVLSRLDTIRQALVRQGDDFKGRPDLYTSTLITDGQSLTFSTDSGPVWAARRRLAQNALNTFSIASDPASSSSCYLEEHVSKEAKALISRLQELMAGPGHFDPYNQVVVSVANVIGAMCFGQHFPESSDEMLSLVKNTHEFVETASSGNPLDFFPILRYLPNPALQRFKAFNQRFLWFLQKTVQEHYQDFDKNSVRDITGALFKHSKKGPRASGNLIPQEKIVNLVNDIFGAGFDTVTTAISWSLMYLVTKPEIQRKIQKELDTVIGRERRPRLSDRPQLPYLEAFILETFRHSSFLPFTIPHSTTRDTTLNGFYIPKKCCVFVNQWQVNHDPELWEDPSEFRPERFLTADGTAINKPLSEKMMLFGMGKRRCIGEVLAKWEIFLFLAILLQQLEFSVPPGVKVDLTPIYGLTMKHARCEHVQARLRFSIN
On the % scale 0 is the no-effect control and ±100 the full control effect.

Compound | activity, negative = inhibition | AC50
O=C(OC1CCN(c2ccc([N+](=O)[O-])cc2)CC1)c1ccccc1 | -6.58% | –
CCOC(=O)C1CCCN(C(=O)c2sc3nc(-c4ccc(OC)cc4)cn3c2C)C1 (centres undefined) | – | 20 µM (active)
Cc1cnc(CNc2ccnc(-c3ccccc3C)n2)cn1 | – | 12.6 µM (active)
CC(C)[C@H](NC(=O)OC(C)(C)C)[C@@H](O)CC(=O)C(C)(C)C | 0.674% [at 11.4 µM] | –
Cc1cc(=O)c2c(O)c(O)ccc2o1 | – | 12.6 µM (active)
COC(=O)N1CCC2(CC1)CN(C(=O)Nc1ccc(OC)cc1)C2 | -0.895% | –
O=C(N/N=C/c1cccc([N+](=O)[O-])c1)c1cc2c(ccc3ccccc32)o1 | – | 0.355 µM (active)
CCCOC(=O)c1ccc(NC(=O)c2cn(CC)c3nc(C)ccc3c2=O)cc1 | -22.5% | –
Cc1ccc(C(=O)NNC(=S)NC(=O)c2ccc(Cl)cc2)cc1 | -10.7% | –
Cc1ccc(C(=O)CNc2nc3c(c(=O)[nH]c(=O)n3C)n2Cc2ccccc2)cc1 | -22.2% | –
NCCOB(c1ccccc1)c1ccccc1 | – | 15.8 µM (active)
COC(=O)C/C=C\[C@@H](C)[C@@H](/C=N\O[C@@H](C)c1cn([C@H](CO)Cc2ccccc2)nn1)NS(=O)(=O)c1ccc(C)cc1 | -0.854% [at 11.4 µM] and -7.61% [at 11.4 µM] | –
O=C(CCc1nc2ccccc2c(=O)[nH]1)OCC(=O)N1CCN(S(=O)(=O)c2ccccc2)CC1 | -26.8% | –
C=CCOc1cccc(CNn2cn[nH]c2=S)c1 | – | 3.16 µM (active)
O=C(c1ccco1)N1CCC2(CC1)CN(c1ccccn1)C2 | -2.55% | –
Cn1c(=O)c2[nH]c(C3CCCC3)nc2n(C)c1=O | – | 12.6 µM (active)
CS(=O)(=O)N(CC(=O)Nc1cccc(F)c1)c1cccc([N+](=O)[O-])c1 | -3.74% | –
CCCS(=O)(=O)N1CCCC(C(=O)NCCCN2CCN(c3ccc(F)cc3)CC2)C1 (centres undefined) | -21.1% | –
COc1ccc(C(=O)N2CCC3(CC2)CN(c2ccncc2)C3)cc1 | -5.39% | –
N#CCCn1nnc2ccccc21 | -20.3% | –
CN(C)Cc1ccccc1-c1cc(NCc2ccccc2)ncn1 | -21% | –
CC1=N/C(=C\c2ccc([N+](=O)[O-])cc2)C(=O)N1c1ccc(Cl)cc1 | -20.6% | –
C1CCc2c(nc3nnnn3c2NC2CCCC2)C1 | – | 11.2 µM (active)
NS(=O)(=O)c1ccc(N=Nc2cc3ccccc3c(C(=O)O)c2O)cc1 | – | 1 µM (active)

Compound | activity, negative = inhibition | AC50
N/C(=N\O)c1cn([C@@H]2O[C@@H](CO)[C@H](O)[C@@H]2O)c2ncnc(NO)c12 | -18.7% [at 2.29 µM] | –
CO[C@H]1COC(=O)[C@H]2CCCN2C(=O)[C@@H](C)COC(=O)C/C=C\[C@@H]1C | -1.05% [at 11.4 µM] | –
Cc1cc(C(=O)CC#N)c(C)n1CC(F)(F)F | – | 15.8 µM (active)
COc1ccc(C2=CSC(/N=C/c3ccc(F)cc3)=NN2)cc1 | – | 2.82 µM (active)
COc1cc(N)c(Cl)cc1C(=O)CCC1CCN(CCNS(C)(=O)=O)CC1 | -13.3% | –
CCOC(=O)CSc1nnc(NC(=O)c2cccc(S(=O)(=O)N3CCCCCC3)c2)s1 | 5.01% | –
CC/C=C\CC[C@H](O)C1=CCCCC1=O | -2.33% [at 11.4 µM] | –
CC(=O)Nc1ccc(NC(=O)C/C(C)=N/NC(=O)C(=O)N2CCCC2)cc1 | 1.33% | –
CCn1c2ccccc2c2cc(/C=N/n3cn[nH]c3=S)ccc21 | – | 2.82 µM (active)
CC(=O)NCCc1ccc(O)c(O)c1 | -2.4% | –
CC(C)(C)N1C(=O)[C@H]2[C@H]3[C@H](O)[C@H](O)C/C(=N/OC[C@@H](O)COCc4ccco4)[C@@H]3CC[C@@H]2C1=O | 4.56% [at 11.4 µM] | –
O=C(CSc1nc2ccccc2o1)N1c2ccccc2Sc2ccc(Cl)cc21 | – | 2.24 µM (active)
CC1(C)OC(C(N)=O)C(C(N)=O)O1 (centres undefined) | -21.8% | –
N#Cc1ccc(C2=NC(C(F)(F)F)(C(F)(F)F)c3c(n(Cc4ccco4)c(=O)[nH]c3=O)N2)cc1 | -5.04% | –
O=C(NCc1ccccc1)C(c1cccs1)N(Cc1cccs1)C(=O)c1cnccn1 (centres undefined) | -3.61% | –
Cc1ccc(NC(=O)CN2C(=O)N/C(=C/c3ccc(C)o3)C2=O)cc1 | 2.74% | –
COc1ccc(Oc2ncc3ncc(=O)n(Cc4cccs4)c3n2)cc1 | – | 10 µM (active)
CCCCNN | -6.54% [at 2.29 µM] | –
Cn1cccc1C(=O)N1CCC[C@@]2(CCN(C(c3ccccc3)c3ccccc3)C2)C1 | – | 20 µM (active)
COCCn1c(=O)c(C)nc2cnc(Oc3cccc(Cl)c3)nc21 | – | 12.6 µM (active)
Cc1ccc(Nc2ccc(-n3ccnc3)nn2)cc1C | – | 0.158 µM (active)
CCc1ccc(C(=O)COC(=O)C(Cc2ccccc2)NC(=O)C2CCC(C)CC2)cc1 (centres undefined) | -7.88% | –
O=C(CSc1nnc(CNc2ccccc2)o1)N1CCCc2ccccc21 | – | 12.6 µM (active)
O=C(O)[C@H]1CCCNC1 | -5.56% | –

Compound | activity, negative = inhibition | AC50
Cc1ccc(O)c(C(=O)c2cc(C#N)c(=O)n(-c3c(C)n(C)n(-c4ccccc4)c3=O)c2)c1 | -22% | –
COc1ccccc1-c1cc(-n2ccnc2)ncn1 | – | 0.316 µM (active)
CCn1c(=O)cc(SCC(=O)Nc2cc(OC)c(OC)c(OC)c2)c2ccccc21 | -28.7% | –
Cc1noc(C)c1C(=O)N1CCC[C@@]2(CCN(c3ncccn3)C2)C1 | -11.1% | –
CCCNC(=O)Cn1cnc2sc(C(=O)Nc3ccc4c(c3)OCO4)c(C)c2c1=O | 3.48% | –
O=C(CN1CCN(Cc2ccccc2)CC1)c1ccc(Br)cc1 | -14.4% | –
CCC(=O)NC(NCC1CCCO1)C(Cl)(Cl)Cl (centres undefined) | 9.29% | –
C[C@@H](C(=O)O)c1ccc(C[C@@H]2CCCC2=O)cc1 | -6.14% | –
Cc1cc(C)c2nc3c(c([C@H](O)[C@@H]4CCCCN4)c2c1)CC/C3=C/c1ccc(Cl)cc1 | -20.6% [at 11.4 µM] | –
CC(=O)c1c(C)nc(-c2ccccc2)n1O | – | 15.8 µM (active)
COc1ccccc1C(c1nnnn1C(C)(C)C)N1CCCc2ccccc21 (centres undefined) | -8.86% | –
CC(=O)NS(=O)(=O)c1ccc(NC(=O)NC2CCCCC2)cc1 | -8.66% | –
Fc1ccc(Nc2ncncc2-c2ccoc2)cc1 | – | 0.316 µM (active)
c1cncc(CNc2cc(-c3ccoc3)ncn2)c1 | – | 3.16 µM (active)
CCSc1nnc(NC(=O)Cc2ccccc2OC)s1 | -9.79% | –
CC(=O)N1CCC2(CCN(Cc3nccs3)CC2)CC1 | -13.5% | –
COC(=O)N1CCC2(CC1)CCN(C(c1ccccc1)c1ccccc1)CC2 | 1.02% | –
O=C(CSc1nc2ccc([N+](=O)[O-])cc2s1)c1ccc2ccccc2c1 | – | 3.16 µM (active)
CC(/C=N/n1c(-c2cccnc2)n[nH]c1=S)=C\c1ccccc1 | – | 0.141 µM (active)
O=C(Nc1ccccc1)N1CC2(CCN(C(=O)c3ccco3)CC2)C1 | 6.85% | –
COc1ccc(CNC(=O)c2csc(Cc3ccc(OC)cc3)n2)cc1 | – | 14.1 µM (active)
CC(C)(C)C(=O)NC(=S)NCCc1ccccc1 | – | 7.08 µM (active)
COc1ccccc1CN1CC[C@@]2(CCCN(C(=O)c3c(C)noc3C)C2)C1 | 12.4% | –
O=C1COc2ccccc2CN1 | -7.55% | –

Compound | activity, negative = inhibition | AC50
CCc1c(C)sc(NC(=O)OC)c1C(N)=O | – | 8.91 µM (active)
O=C(O)C1C2C=CC(C2)C1C(=O)N1CCN(C/C=C/c2ccccc2)CC1 (centres undefined) | -25.9% | –
CC(=O)Nc1ccc(Nc2ncnc3c2cnn3-c2ccccc2)cc1 | -19% | –
CC1=CC(=O)c2ccccc2C1=O | – | 0.158 µM (active)
O=C(NNc1nc2ccccc2s1)C1CC1 | – | 20 µM (active)
O=C(CC(=O)NN=C1CCCC1)NCCc1ccccc1 | -25.7% | –
COc1ccc(NC(=O)N2CCCC3(CCN(S(C)(=O)=O)CC3)C2)cc1 | -8.77% | –
CCCCN(C(=O)Nc1ccc(OCC)cc1)C1CCN(C(C)=O)CC1 | -6.11% | –
Clc1ccc(CSc2nnc(-c3sccc3-n3cccc3)o2)cc1 | – | 2.82 µM (active)
CCCCNC(=O)C1CC(=O)N(c2ccc(OC)cc2)C1c1ccc(OC)cc1 (centres undefined) | 1.32% | –
O=C(NC1CCCCC1)c1sc(=S)n2c1[nH]c(=O)c1ccccc12 | – | 3.16 µM (active)
CCNc1ncc2nc(-c3ccccc3)c(=O)n(C)c2n1 | – | 0.398 µM (active)
COc1cccc(-c2nccc(NCc3cccnc3)n2)c1 | – | 0.158 µM (active)
COC(=O)C1=C(C)OC(N)=C(C#N)C1c1cc(OC)ccc1OC (centres undefined) | – | 15.8 µM (active)
O=C(c1ccccc1)c1c[nH]c(C(=O)NCc2cccnc2)c1 | – | 3.55 µM (active)
c1ccc(CSc2nnc3c4ccccc4c4ccccc4c3n2)cc1 | – | 0.2 µM (active)
O=C(c1sc2ccccc2c1Cl)N(Cc1ccccc1)C1CCS(=O)(=O)C1 (centres undefined) | -12.4% | –
O=C(N/N=C/c1ccc(F)cc1)c1ccc(Br)cc1 | – | 0.794 µM (active)
C=C1CCO[C@@]2([C@H](O)[C@@](C)(O)CO)NC(=O)[C@]1(O)NC2=O | -3.99% [at 2.29 µM] | –
Cn1cc(-c2nc3cncnc3n(-c3ccccc3)c2=O)c2ccccc21 | – | 1.58 µM (active)
CS(=O)(=O)N1CCC2(CCCN(C(=O)Nc3cccc(F)c3)C2)CC1 | -19.7% | –
CCCS(=O)(=O)N1CCCC(C(=O)NCCCN2CCN(c3ccccc3F)CC2)C1 (centres undefined) | 18.4% | –
